The supplement of paper PMC6555819

How the values were obtained:
Experiment in all cases: PBM binding z-score (relative to random genomic background probes); higher = stronger binding; sequences stand for … in GC…GCGATTGACAGCGTAGAATGAAGG
[1] = tested on: RARb homodimer (NR concentration 270 nM)
How it was run: (§1)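 Each nuclear receptor dimer, without ligand, was incubated for 1 h on custom Agilent 4×180K protein-binding microarrays. Binding was detected with antibodies against each partner (one per run), and scanned fluorescence was regression-normalized. The binding z-scores are referenced to random human genomic background probes.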

[2] = tested on: RARg:RXRa (NR concentration 270 nM, RXRa partner concentration 90 nM)
How it was run: as §1

[3] = tested on: RARg homodimer (NR concentration 270 nM)
How it was run: as §1

[4] = tested on: RXRa DBDmut IVT, anti-RXR (DBD mutation: RXRa K156A/R161A, NR concentration 90 nM)
How it was run: as §1

[5] = tested on: RXRa homodimer (NR concentration 180 nM)
How it was run: as §1

[6] = tested on: THRa:RXRa (NR concentration 90 nM, RXRa partner concentration 90 nM)
How it was run: as §1

[7] = tested on: THRa homodimer (NR concentration 90 nM)
How it was run: as §1

[8] = tested on: VDR homodimer (NR concentration 270 nM)
How it was run: as §1

| Sequence | PBM binding z-score [1] | PBM binding z-score [2] | PBM binding z-score [3] | PBM binding z-score [4] | PBM binding z-score [5] | PBM binding z-score [6] | PBM binding z-score [7] | PBM binding z-score [8] |
| --- | --- | --- | --- | --- | --- | --- | --- | --- |
| GCGAATGGGGCAAAGCAGGTTACCATAAGGTTGG | 1.06 | 0.565 | 0.52 | -0.201 | 0.442 | 3.12 | 0.0667 | -0.552 |
| GCTCGGAGGACAAAGTCAGAGCTTTGTCCGTAGA | -0.0434 | -0.436 | -0.0287 | -0.569 | -0.989 | 0.05 | -0.629 | -0.348 |
| CCTCGGAGGACAGAAGGTCAGAGCCGTCCGCTTT | 3.64 | 3.4 | 3.1 | 0.361 | 2 | 2.33 | 0.0553 | -0.0393 |
| AGAACGAGGGCAATGAGTTGATGGCACGGGTGGC | 1.11 | 0.928 | 1.54 | 1.36 | 0.636 | 0.857 | -0.205 | 2.62 |
| TCATATAGGTAAATGGTAGGTGAAAGTCCGATCT | 0.917 | 0.69 | 0.384 | 1.84 | 0.945 | 0.858 | 0.785 | 1.1 |
| GCTAGCACGCCATTTGGGTCACTCAATGACGGGC | 1.32 | 0.76 | 0.779 | -0.343 | 0.832 | 1.5 | 0.413 | -0.357 |
| GCTGCTGGGTCAGGTTGGTCAGCTAACGGGTACG | 2.57 | 1.94 | 2.78 | -0.0156 | 0.839 | 1.21 | 0.312 | 0.573 |
| TAGCCTAGGTCATTCAGGAGCCAGTATAGAAAGC | 2.45 | 4.25 | 4.41 | 1.37 | 2.96 | 2.68 | 0.478 | 1.09 |
| TCTCCTAGGTCAGTTGGTCAGCTAACGAGCTGCC | 2.95 | 3.2 | 3.85 | 1.16 | 1.38 | 1.79 | 0.747 | 0.116 |
| AGTCAAAGTTCATCTAGGTAACCTAAGATATGCT | 4.08 | 5.61 | 6.14 | 4.79 | 4.87 | 3.21 | 0.817 | 5.75 |
| CCTATTAGTTTACCATAAGGGCAACCGAAGCTCG | 1.96 | 1.14 | 1.1 | 0.915 | 0.566 | 2.06 | 1.39 | 1.03 |
| ACTAATAGTTGAGACGAGGGCAACCGATAGGTTG | 1.37 | 0.936 | 1.15 | 0.345 | 0.834 | 3.43 | 0.12 | 0.709 |
| CCCATTAGTTGACCATAAGGGCAACCGAAGCTCG | 2.53 | 1.4 | 0.963 | 0.208 | 0.666 | 2.07 | 1.89 | 1.05 |
| TTATCAAGGTGAGCTGAGGTCGTTGATCCAACTC | 1.62 | 1.33 | 1.07 | 0.397 | 1.59 | 4.64 | 2.47 | 2.33 |
| CAAACTAGGTCACGAAAGTTCAAAGTCGAATGAC | 5 | 6.73 | 7.67 | 2.96 | 5.99 | 4.31 | 1.46 | 4.82 |
| TAGCCTAGGTCATGTGCCAGTATACCACGCGAAC | 2.84 | 3.83 | 4.32 | 1.26 | 3.14 | 2.91 | 1.55 | 0.739 |
| TCTTGTAGATTAACAGGAGGTTAAGAAAGATCGA | 0.36 | 0.787 | 0.386 | 0.566 | 1.05 | 1.03 | -0.287 | 0.0136 |
| AAATGTAGGTTATCGGGTCATTCAGTTTGCGCAT | 3.09 | 3.27 | 2.33 | 1.88 | 3.42 | 3.41 | 2.84 | 4 |
| CCTACCGGGCCATCAGGTCATTGATATCAACGTT | 2.68 | 2.12 | 2.18 | -0.283 | 1.28 | 3.19 | 3.37 | 1.78 |

| Sequence | PBM binding z-score [1] | PBM binding z-score [2] | PBM binding z-score [3] | PBM binding z-score [4] | PBM binding z-score [5] | PBM binding z-score [6] | PBM binding z-score [7] | PBM binding z-score [8] |
| --- | --- | --- | --- | --- | --- | --- | --- | --- |
| TCTAGTTGGTCACGGAGGTCAGACACGACGGGTA | 3.9 | 3.72 | 3.75 | 1 | 3.4 | 2.79 | 1.39 | 1.56 |
| GGAACGAGGGGAAAGTTGATAGCATCTGTCGACG | 0.0344 | 0.0991 | 0.188 | 0.287 | 0.258 | 0.0347 | -0.259 | -0.402 |
| ATATGTAGGTTACATCCGGGTCATTCGGGCTATG | 2.99 | 3.7 | 2.26 | 1.22 | 3.01 | 3.69 | 2.36 | 3.19 |
| CTACCAAGGTGAACAAGGTCTTTGATTACTATTC | 1.24 | 0.878 | 0.946 | 0.886 | 0.789 | 2.52 | 1.42 | 0.414 |
| GCTATTAGTTGAAAGGGTAACCGAATGATTCTCG | 0.907 | 0.593 | 0.407 | 1.01 | 0.952 | 0.527 | 0.212 | -0.0669 |
| AGAACGAGGGCATTGAGTTGATAGCACGGGTGGC | 1.01 | 1.11 | 1.39 | 3.13 | 1.04 | 1.14 | -0.127 | 5.15 |
| ATCTCTAGGTAACCAAGTTCAGTCAATGCCGAAC | 2 | 1.22 | 1.21 | 1.27 | 0.744 | 1.86 | 1.06 | 3.43 |
| CGTCAAAGTTCAATGTAACGTAACAGAAAGCAGC | 3.56 | 4.82 | 5.45 | 4.69 | 3.78 | 1.64 | -0.0537 | 3.96 |
| ATTTACGGGTCAACGAGGTTATAGCACGCGTATA | 3.79 | 6.1 | 5.62 | 2.5 | 6.99 | 4.19 | 1.43 | 4.5 |
| GCACCAAGGTGAATAGGTCGTTGATGAGTAGGCG | 1.77 | 2.42 | 1.1 | 0.00127 | 1.77 | 1.63 | 0.229 | -0.0787 |
| GATACAAGGTCAAGGCCAGAGTACGCGTATTGAT | 4.63 | 5.82 | 6.11 | 2.63 | 5.5 | 3.88 | 2.35 | 2.41 |
| GCTCGGATGACAAGGTCAGAGCTTTGTCCGTAGA | 2.57 | 2.42 | 2.02 | 0.22 | 2.15 | 2.5 | 1.09 | 0.292 |
| CCTAGCAGGCCAATCTGGTTCACTCAAGGCTTGA | 0.26 | -0.172 | -0.0939 | 0.398 | -0.304 | 1.38 | -0.212 | 0.42 |
| GCTAGTTGATCAGTAAAAGGTCACACACCGGTCG | 4.9 | 5.1 | 4.68 | 0.532 | 5.54 | 3.45 | 1.59 | 1.8 |
| ATCTCTAGGTAAGAAGTTCAGTGAAAGAGAGGAC | 1.85 | 1.25 | 1.48 | 0.26 | 0.531 | 0.982 | 0.234 | 1.52 |
| TCTGCTAGGTCAGTTTGTCAGCTAACGAGCTGCC | 1.74 | 1.84 | 2.44 | 0.8 | 0.666 | 0.996 | 0.0715 | -0.975 |
| TCATATAGGTAATACAGGTAAAAGTCGGCATCTA | -0.0506 | 0.506 | 0.536 | 1.9 | 1.21 | 0.497 | 0.159 | 0.0521 |
| TCTAGCAGGCCCGAGGGTCACTCAAGAGGTACGG | 2.43 | 2.27 | 1.72 | 0.126 | 2.42 | 1.67 | -0.376 | 0.268 |
| AGTACAGGGTCACTAGGCCAGAGTAGGTACGAAT | 3.49 | 5.25 | 5.26 | 2.61 | 5.43 | 3.41 | 1.04 | 2.39 |

| Sequence | PBM binding z-score [1] | PBM binding z-score [2] | PBM binding z-score [3] | PBM binding z-score [4] | PBM binding z-score [5] | PBM binding z-score [6] | PBM binding z-score [7] | PBM binding z-score [8] |
| --- | --- | --- | --- | --- | --- | --- | --- | --- |
| CCTTACGGGTCACTGTCAGGTTATAGCATTTGGA | 3.14 | 5.51 | 4.38 | 1.75 | 4.49 | 3.83 | 0.905 | 1.41 |
| CAAATTAGGTCAAGGTCAAAGTCGGTTTGTGCCA | 5.11 | 6.43 | 7 | 3.32 | 6.65 | 4.42 | 4.59 | 4.95 |
| ACTCGGAGGACAAAGGACAGAGCTACGCCAGTGA | 1.11 | 1 | 1.64 | 0.398 | 0.0489 | 0.569 | -0.18 | -0.184 |
| CGTCCAAGGTCAATGCTAGGACAGTGAAAGCATT | 4.05 | 5.76 | 5.95 | 3.01 | 4.3 | 4.3 | 2.32 | 2.24 |
| ATACCAAGGTGAGCGTGAGGTCGTTGATACTAAC | 2 | 2.92 | 1.6 | 0.221 | 2.01 | 3.8 | 2.51 | 2.3 |
| TCGATTAGTTGAAGGGCAACCGACGAGTCCGTTT | 1.04 | 0.11 | 0.294 | 1.01 | 0.397 | -0.146 | -0.591 | 0.943 |
| AGAATGAGGTTACCAAAGATCAGAGAAACGCTTG | 0.638 | 2.17 | 1.6 | 1.04 | 2.47 | 2.64 | 0.519 | 0.185 |
| TGTCAAAGTTTAAAGGTAACGTAAGTATCCACAC | 1.36 | 2.26 | 1.75 | 1.11 | 2.1 | 1.99 | -0.137 | 0.446 |
| CTCGCAAGGTCGGTTGAGGTGAGTATACGGATAA | 1.72 | 1.27 | 1.25 | 0.828 | 1.01 | 4.74 | 1.75 | 0.439 |
| ATATGTAGGTTACATCCGGGTCGTTCAGGCTATG | 1.5 | 1.78 | 1.28 | 1.22 | 1.54 | 2.53 | 1.24 | 1.82 |
| TGAATGAGGTTATAAGATCAGGCAACGTTGCAAA | 0.151 | 1.57 | 0.908 | 0.405 | 2.11 | 1.85 | 0.127 | 0.105 |
| AGAACGAGGGCACGCTGAGTTGATGGCAGAGTAG | 1.37 | 2.06 | 2.33 | 1.76 | 1.53 | 1.89 | 0.0857 | 1.71 |
| TCATATAGGTAAGTGCTAGGTGAAAGTCCGATCT | 0.823 | 0.114 | 0.186 | 1.23 | 0.629 | 0.873 | 0.473 | 0.173 |
| ACAGACAGTTGAGTGAAGGTAACTCAGCTGGACG | -0.475 | 0.0376 | 0.211 | -0.165 | 0.132 | 0.662 | -0.514 | -0.463 |
| GTACCAAGATGAATAGGTCGTTGATGAGTAGGCG | 0.283 | 0.181 | 0.272 | -0.187 | 0.691 | 0.143 | -0.535 | -0.179 |
| CGTCCAAGGTCAATGCTAGGTCAGTGAGAGCATT | 5.01 | 7.45 | 6.65 | 3.53 | 5.06 | 4.37 | 2.87 | 3.36 |
| TCATATAGGTAATGCAGGTGAAAGTCGGCATCTA | 0.531 | 0.489 | 0.438 | 1.04 | 0.993 | 1.1 | 0.297 | 0.176 |
| GGAACGATGGCATTCGAGTTGATAGCATGGCGAT | -1.05 | -0.259 | -0.016 | -0.146 | -0.284 | 0.175 | -0.974 | -0.268 |
